Assay outcomes deposited in PubChem BioAssay by National Center for Advancing Translational Sciences (NCATS).
FBPA Giardia inh – Giardia lamblia aldolase inhibition; purified Giardia FBPA; Potency, µM (titrated, usually from 59.6 µM), without a hit: top-dose activity, negative = inhibition, hits mostly inhibitors; actives 0.71% (n = 290,000); also: potency is read from the fitted curve at half-maximal effect; % is scaled to controls: 0 for no effect and ±100 for the full control effect; nearly all actives have a fitted effect of over 55% in size
Target sequence (A8B2U2 whole entry, looked up): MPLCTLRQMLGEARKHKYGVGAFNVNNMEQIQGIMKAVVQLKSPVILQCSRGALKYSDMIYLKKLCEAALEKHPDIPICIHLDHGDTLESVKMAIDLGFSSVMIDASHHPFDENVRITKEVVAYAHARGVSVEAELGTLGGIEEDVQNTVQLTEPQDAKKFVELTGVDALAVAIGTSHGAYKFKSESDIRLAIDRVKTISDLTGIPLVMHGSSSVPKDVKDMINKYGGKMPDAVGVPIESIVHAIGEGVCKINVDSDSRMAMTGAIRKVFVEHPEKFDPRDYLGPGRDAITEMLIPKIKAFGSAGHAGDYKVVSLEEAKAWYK
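Giardia FBPA (40 nM reagent) was preincubated 10 min at RT with compound (up to 57.5 uM final), then substrate plus GAPDH/TPI/NAD/arsenate coupling system with diaphorase/resazurin was added; resorufin fluorescence (525/598 nm) was read after 20 min.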
Pf growth 96h – P. falciparum growth inhibition at 96 hour, primary screen for plastid delayed-death inhibitors. Potency, µM (top dose mostly 28.7 µM), inactives show top-dose activity change, negative = inhibition, hits mostly inhibitors. P. falciparum luciferase reporter growth, 96 h. actives 6.9% (n = 320,000). AID 504834; also: potency is read from the fitted curve at half-maximal effect; % is scaled to controls: 0 for no effect and ±100 for the full control effect
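P. falciparum expressing integrated firefly luciferase, in erythrocytes at 2% hematocrit, 0.05% parasitemia, incubated with compounds 96 h at 37 C, 5% CO2. Growth inhibition read as loss of luminescence; two-generation exposure targets delayed-death apicoplast inhibitors.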
Pf growth 48h – P. falciparum growth inhibition at 48 hours (one generation); P. falciparum luciferase growth in erythrocytes, 48 h; Potency, µM (titrated, usually from 28.7 µM), without a hit: at the highest dose activity change, negative = inhibition, hits mostly inhibitors; actives 5.9% (n = 310,000); AID 504832; also: potency is read from the fitted curve at half-maximal effect; % is scaled to controls: 0 for no effect and ±100 for the full control effect
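Parasite viability was followed by luminescence of a genomically integrated firefly luciferase. Cultures held 0.1% parasitemia at 2% hematocrit (final), incubated under 5% CO2 at 37 C.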
NS1 function inh – inhibitors of influenza NS1 protein function. Potency, µM (series often up to 46.1 µM), inactives show at the top dose activity, positive = more growth. actives 0.4% (n = 270,000). AID 2326; calls by dose curve; also: potency is read from the fitted curve at half-maximal effect; actives are rising curves; nearly all actives have a fitted effect of over 50% in size
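In this qHTS, NS1 from influenza A is expressed in budding yeast, where it slows growth. Cells are switched from glucose to 2% galactose medium (pH 6.0, -URA), treated with compound, and growth recovery is read at OD600.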
CHX counter – counter-screen for Shiga toxin inhibitors: cycloheximide protein synthesis inhibition | cell reporter, cycloheximide protein synthesis inhibition counterscreen | max response, % | actives 12% (n = 300,000) | AID 2314; in the data active = max response mostly above about 13%, no sharp cut-off; inactive = mostly below about 14%; also: read at 38.3 µM for the half of the compounds with a filed dose; 0% is about no effect
Shiga inhibitor – inhibitors of Shiga toxin in Vero cells; Vero cells, Shiga toxin protein synthesis inhibition reporter; actives 9.2% (n = 290,000); AID 2315; inhibition, % at 38.7 µM; in the data active = inhibition mostly above about 28%, no sharp cut-off; inactive = mostly below about 43%; also: 0% is about no effect
Numbers without * were called inactive; i = inactive; u = inconclusive; x = no result given; + = active, no number; ! = not confirmed by another sample; [ ] = remark or other dose. An excerpt weighted towards active compounds, which were near 21% of everything screened. Unless noted, calls follow the shape of the dose curve; as a rule, active = well fitted curve in the direction sought with a large enough effect; inconclusive = small, poorly fitted or top-dose-only effect, or another doubt; inactive = no such curve, though single readings can be large; an effect the other way counts as inactive or inconclusive.

SMILES | FBPA Giardia inh | Pf growth 96h | Pf growth 48h | NS1 function inh | CHX counter | Shiga inhibitor
O=C(Nc1ccc2c(c1)OCO2)c1noc2c1CCCCC2 | -4% | 33% | -1% | -78% | 38* | 101*
O=C(c1ccc2c(c1)OCO2)N(c1ccc(Br)cc1)C1C=CS(=O)(=O)C1 (stereo unspecified) | 1% | 4% | -7% | 17% | -4 | -12
C[C@@H]1CN=C2N(CCNC(=O)CCC3CCCCC3)[C@H](Cc3ccc(O)cc3)CN21 | -1% | 13µM* | 5% | -4% | -3 | -4
Cc1ccc(S(=O)(=O)N2CCOCC2)cc1C(=O)NC1CCCC1 | 9% | 26% | 5% | 4% | 1 | -4
O=C1NCCCC1C(=O)Nc1ccccn1 (stereo unspecified) | 4% | 3% | 1% | 0% | -2 | -9
O=C1CN(C(=O)CSc2nnc(Nc3ccccc3)s2)c2ccccc2N1 | -2% | u | -18% | -2% | -1 | -6
COc1ccc(CNC(=O)CSc2nnc(NC(=O)c3ccccc3F)s2)cc1 | 0% | 2% | 128% | -3% | 9 | 41
C=C1CCO[C@@]2([C@H](O)[C@@](C)(O)CO)NC(=O)[C@]1(O)NC2=O | x | x | x | -1% | x | x
CCC(=O)Nc1c(-c2ccc3ccccc3c2)nc2ccccn12 | 2% | 89% | 62% | 1% | 38* | 50
Cn1ccnc1SCC(=O)c1c[nH]c2ccccc12 | -17% | 411% | i | 2% | 44* | 78*
CC(=O)N(Cc1ccc2c(c1)OCO2)C1CC(=O)N(CCc2ccccc2)C1=O (stereo unspecified) | 4% | u | 12% | 2% | -1 | 12
Cc1ccc(NCCC(=O)c2cccs2)cc1 | 2% | -20% | 33% | x | 46* | 80*
Cc1ccc(C(=O)NCCCNC(=O)c2ccccn2)cc1 | -10% | 26% | 5% | 12% | -4 | -11
O=C(OCc1ccccc1)N1CCOCCN(C(=O)OCc2ccccc2)CCOCC1 | 3% | 0% | u | 3% | -2 | 1
CC(=O)Nc1ccc(C(=O)OCC(=O)NCc2cccs2)cc1 | x | 15% | 20% | x | x | x
Cc1ccc(NC(=S)NC(=O)Cc2ccccc2)c(O)c1 | -3% | -9% | 7% | -9% | 32* | 29
CC1CCCCN1C(=S)NCCc1ccccc1 (stereo unspecified) | -2% | 43% | x | -11% | 38* | 91*
CCS(=O)(=O)Nc1ccc(C2=NN(C(=O)c3ccco3)C(c3ccc(C)cc3)C2)cc1 (stereo unspecified) | -6% | u | 10µM* | u | 13 | -17
COc1ccc(Cl)cc1S(=O)(=O)Nc1ccncc1 | 0% | 0% | 0% | 7% | -8 | -3
O=c1c2ccccc2oc2cc(OCc3cccc(F)c3)cc(O)c12 | -17% | -1% | 3% | -2% | -3 | 2
COc1cc2c(cc1Cl)/C(=C\CCN(C)C)c1ccccc1S2 | 24% | 10µM* | 10µM* | -14% | -4 | -12
COc1ccc(CCNCC(O)COc2cccc(C(C)=O)c2)cc1OC (stereo unspecified) | u | -27% | -15%[0.00184 µM] | 3% | 1 | -5
O=C(OCC#CCSc1nnc(-c2cccc3ccccc23)o1)c1ccc2ccccc2c1 | x | 19% | u | x | x | x
CCOC(=O)N1CCN(S(=O)(=O)N2CCCC(C(=O)NCCc3ccc(OC)c(OC)c3)C2)CC1 (stereo unspecified) | 5% | u | -4% | -8% | -3 | -8
COc1ccc(C(=O)Nc2ccc(N3CCOCC3)cc2)cc1S(=O)(=O)N1CCCC1 | x | -14% | u | x | x | x
SMILES | FBPA Giardia inh | Pf growth 96h | Pf growth 48h | NS1 function inh | CHX counter | Shiga inhibitor
CCN(CC)c1nc(N2CCOCC2)c(C#N)c2c1CN(C)CC2 | -8% | 10µM* | u | -4% | -6 | -21
COc1ccc(OC)c(C(=O)c2ccc(C(=O)Nc3ccc4ccccc4c3)cc2)c1 | 0% | u | u | 3% | 50* | +
N#CCC(=O)N/N=C/c1cc(Br)ccc1OCc1cccc2ccccc12 | 5% | u | 13µM* | 19% | -9 | -6
CCN(C(=S)Nc1cc(S(=O)(=O)N2CCOCC2)ccc1Cl)c1cccc2ccccc12 | 7.1µM* | u | 25% | -40% | 18 | 35
CCOC(=O)N1CCC(NS(=O)(=O)c2cc3c(cc2Cl)NC(=O)CO3)CC1 | 9% | 0.21µM* | u | 6% | -3 | -7
O=C(c1ccccc1)c1cnc[nH]1 | 2% | 18% | 16% | 3% | 13* | 20
Cc1ccc(/C(=C\CN2CCCC2)c2ccccn2)cc1 | 2% | 13µM*! | -19% | u | -2 | -6
Cc1nnc2sc(-c3cccc(F)c3)nn2c1=O | -3% | u | u | 5% | -2 | -6
O=C(O)c1sccc1Oc1ccc(NS(=O)(=O)c2cccc(F)c2)cc1 | -4% | -2% | -12%[0.00184 µM] | -2% | 5 | -12
CC(/C=C1\SC(=Nc2cccnc2)NC1=O)=C\c1ccccc1 | 10% | -24% | -1% | -3% | -1 | 6
COc1cc(OC)c(C(=O)Nc2ccc3ccccc3c2)cc1OC | 6% | 9% | 56% | -3% | 43* | 107*
CCOc1cc(S(=O)(=O)N(Cc2ccccc2)Cc2ccccc2)c(OCC)cc1-n1cnnn1 | -3% | 6.6µM* | u | 17% | -2 | -11
Cc1nc(N2CCCCC2C)c2c(C)c(C(=O)Nc3cccc(C(F)(F)F)c3)sc2n1 (stereo unspecified) | -5% | 25% | u | x | 1 | -4
Cc1ccn2c(-c3csc(NCc4ccco4)n3)c(C)nc2c1 | u | -5% | 12µM* | -14% | 2 | 55
Cc1ccc(NC(=O)C2C3C=CC4(O3)C2C(=O)N(CCN2CCOCC2)C4C(=O)NC2CCCCC2)cc1C (stereo unspecified) | 8% | u | -5% | 2% | -11 | -2
COc1ccc2nc(N3C(=O)/C(=C/c4ccc(Cl)cc4)NC3=S)sc2c1 | 21% | u | 14% | 25% | -2 | 2
Cc1cccc(C)c1-n1c(C)cc(/C=C2\NC(=O)NC2=O)c1C | u | 12µM* | 12µM* | 1% | 8 | -3
O=C(OC1CCN(c2ncc(C(F)(F)F)cc2Cl)CC1)c1ccc(Cl)cc1 | 3% | 27% | -11% | -2% | -1 | -6
O=C(Cc1ccc([N+](=O)[O-])cc1)Nc1ccc2c(c1)CCC2 | 8% | 23% | 8% | 12% | 11 | 23
CC1CN(C)C(C)C/C1=N\Oc1ccc([N+](=O)[O-])cc1 (stereo unspecified) | -3% | 1µM* | 20% | -1% | 10 | 13
Oc1c(C=C2N=c3ccccc3=N2)sc(=S)n1C1CCCC1 | 5% | u | 17% | 13% | 19* | 25
